Data on 34 compounds can be found in article PMC5540273 (PLoS ONE, 2017).

Molecules are shown by their SMILES.
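Further: KINOMEscan kinase panel screen.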

The first experiment has as its system FGFR2. Particulars: concentration: 1 μM, replicates: in singlicate; n = 1.
As for `Cl.Cl.NCC(NCc1ccc(-c2ccnc3[nH]ccc23)s1)c1ccccc1` (stereo not shown) [GSK1321565], the “%Inh” value came to 0%.

Take `Cn1cc(-c2ccc3c(c2)CCN3C(=O)Cc2cccc(F)c2)c2c(N)ncnc21` [GSK2603358]: the “%Inh” value is 0%.

For `Clc1ccc(-c2nn3ncccc3c2-c2ccnc(Nc3ccc4c(c3)OCCO4)n2)cc1` [GW829116], the “%Inh” value was 0%.

Turning to `Nc1ncc(-c2cccnc2)c2scc(-c3ccc4c(c3)CCN4C(=O)Cc3ccccc3)c12` [GSK683281], the “%Inh” value is 10%.

The subject of a further experiment is FGFR3. Particulars: concentration: 1 μM, replicates: in singlicate; n = 1.
Regarding `CCS(=O)(=O)c1ccc(OC)c(Nc2nccc(-c3c(-c4cccc(NC(=O)c5c(F)cccc5F)c4)nn4ncccc34)n2)c1` [GSK326180], the “%Inh” value is given as 16%.

`COc1cc(Nc2nccc(-c3c(-c4cccc(NC(=O)c5c(F)cccc5F)c4)nn4ncccc34)n2)cc(OC)c1OC` [GSK327238]: the “%Inh” value was 31%.

Take `COc1ccc(-c2coc3ccc(-c4nnc(SCc5ccc(OC)c(C(F)(F)F)c5)o4)cc23)cc1`: the “%Inh” value turned out to be 17%.

For the compound `Oc1cc(Nc2ccnc3cc(I)ccc23)ccc1F` [GW552771], the “%Inh” value is given as 13%.

Turning to `O=c1[nH]cc(-c2ccc(N3CCOCC3)cc2)c2sc(-c3cn[nH]c3)cc12` [GSK2276055], the “%Inh” value turned out to be 21%.

Turning to `FC(F)(F)c1ccc(/C=C/c2cncnc2Nc2ccc3[nH]c(Cc4ccccc4)nc3c2)cc1` [GW709199], the “%Inh” value worked out at 0%.

In the case of `Nc1ncnc2c1nc(-c1ccccc1)n2-c1ccccc1` [SKF-97293], the “%Inh” value amounted to 0%.

Turning to `Cn1cc(-c2ccc3c(c2)CCN3C(=O)Cc2cccc(Cl)c2)c2c(N)ncnc21` [GSK2606590], the “%Inh” value worked out at 0%.

With `Cc1ccc(C(=O)Nc2ccc(Nc3ccnc4cc(-c5nccs5)ccc34)cc2O)cc1.Cl` [GW494702], the “%Inh” value was 13%.

With `COc1cc(Nc2ncc3c(C)nc(-c4cc5ccccc5[nH]4)n3n2)cc(OC)c1OC` [GW869516], the “%Inh” value was 30%.

Consider `COc1ccc(CNC(=O)NC2CCN(c3ccnc(Nc4ccc(F)cc4)n3)CC2)cc1` [GSK1379788], for which the “%Inh” value was found to be 8%.

Consider `CCn1c(-c2nonc2N)nc2c(C#CC(C)(C)O)nc(OC[C@H](N)c3ccccc3)cc21` [GSK943949], for which the “%Inh” value is given as 0%.

In the case of `Cl.c1ccc(-c2ccc3c(Nc4ccc5[nH]ncc5c4)ccnc3c2)nc1` [GW440137], the “%Inh” value came to 11%.

On to `COc1cccc(-c2ccc3c(NC(=O)C4CC4)n[nH]c3n2)c1` [SB-710903], for which the “%Inh” value was found to be 0%.

On to `COc1cccc(C(=O)Nc2cccc(Oc3ccc4nc(NC(=O)C5CC5)cn4n3)c2)c1`, for which the “%Inh” value is reported as 41%.

For the compound `CNC(=O)c1ccccc1Nc1nc(Nc2ccc(N3CCOCC3)cc2)ncc1Cl.Cl` [GSK1576028], the “%Inh” value came out at 99%.

On to `O=C(Nc1cccc(Oc2ccc3nc(NC(=O)C4CC4)cn3n2)c1)c1ccccc1C(F)(F)F`, for which the “%Inh” value is recorded as 0%.

In the case of `Cc1ccc(S(=O)(=O)Nc2ccc(Nc3nccc(Nc4cccc5[nH]ncc45)n3)cc2)cc1` [GSK581271], the “%Inh” value is on record as 7%.

With `Cc1cccc(NC(=O)Nc2ccc(Oc3ncnc4ccn(C)c34)cc2)c1`, the “%Inh” value amounted to 0%.

With `CC(=O)Nc1nc2cnc(Nc3cc(NC(=O)c4cccc(C5(C#N)CC5)c4Cl)ccc3C)nc2s1`, the “%Inh” value is listed as 0%.

As to `COc1cccc(C2=C(Nc3ccc(Cl)c(C(=O)O)c3)C(=O)NC2=O)c1` [SB-390769], the “%Inh” value is on record as 15%.

For the compound `CN(C)S(=O)(=O)c1cc(-c2ccc3nccc(-c4cccc(S(N)(=O)=O)c4)c3c2)cnc1N` [GSK1669921], the “%Inh” value amounted to 26%.

Turning to `O=C(Nc1ccccc1F)NC1CCN(c2ccnc(Nc3ccc(F)cc3)n2)CC1` [GSK1379800], the “%Inh” value amounted to 0%.

`O=C(Nc1n[nH]c2cc(-c3ccoc3)ccc12)C1CC1` [SB-738481]: the “%Inh” value amounted to 7%.

Turning to `CSc1cccc2c(-c3ccncn3)c(-c3ccc(F)cc3)nn12` [GW514786], the “%Inh” value is reported as 4%.

On to `CN(c1ccc(NC(=O)Nc2cc(C(F)(F)F)ccc2F)cc1)c1ccnc(Nc2ccc(S(N)(=O)=O)cc2)n1` [GW809893], for which the “%Inh” value is 22%.

For the compound `O=C(Nc1cccc(-c2nn3ncccc3c2-c2ccnc(Nc3ccccc3)n2)c1)c1c(F)cccc1F` [GSK198271], the “%Inh” value turned out to be 3%.

Consider `c1ccc(-c2n[nH]cc2Nc2ccnc3ccccc23)nc1` [GW694077], for which the “%Inh” value came out at 0%.

With `Cl.Cl.NCC(C(=O)Nc1cc(Br)c(-c2ccnc3[nH]ccc23)s1)c1ccccc1` (stereo not shown) [GSK1269851], the “%Inh” value stood at 27%.

Consider `O=C(Nc1cccc(-c2nn3ccccc3c2-c2ccnc(Nc3cccc(C(F)(F)F)c3)n2)c1)c1c(F)cccc1F` [GSK292658], for which the “%Inh” value is on record as 9%.
